Screen size: about 190,000 compounds; about 1,600 (0.84%) were called active.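 How the source made its calls: active means inhibition above a set limit, derived from the sample mean plus 3 SD (cut at about 45% in these data); inconclusive means one replicate passes the limit while the other fails; inactive means the rest.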 For the sample, actives were picked, then their nearest neighbours and some compounds at random.

The nature of this assay: APP 5'UTR translational reporter suppression – APP 5'UTR luciferase, SH-SY5Y cells, primary screen (AID 1285). The conditions noted are these: SH-SY5Y APP 5'UTR-luciferase reporter, luminescence; at 2 µM; hits give high values. In general terms: A reporter such as luciferase makes a cellular process visible.
As to `COc1ccc2nc(Nc3nc4ccc(NC(C)=O)cc4s3)sc2c1`, the inhibition (usually the relative decrease from the control value, in per cent) is -20.2% (inactive). With `CN1CCN(C(=O)/C(=C\c2cccs2)NC(=O)c2cccs2)CC1` the figure was -8.2% (inactive); with `COc1ccc(F)cc1S(=O)(=O)Nc1ccc2c(c1)OCO2`, -19.9% (inactive).

As for `COc1cccc(OCCOc2cccc(/C=N/n3cnnc3)c2)c1`, the inhibition is -90.8% (inactive). With `COC(=O)CSc1nc(C2CC2)nc2ccccc12` the figure was -12.5% (inactive); with `COc1ccc(CC(=O)NC(C)CCc2ccccc2)cc1` (stereo not given), 18.8% (inactive). With `Cc1c(Cl)c([N+](=O)[O-])nn1Cc1ccc(C(=O)N/N=C\c2cc(Cl)ccc2O)o1` the figure was 68.5% (active). With `Cc1ccc(C(=O)NN(CCC#N)C2=NS(=O)(=O)c3ccccc32)cc1` the figure was -1.1% (inactive); with `O=C(CN1CCCCC1)Nc1ccccc1Cl`, 17.7% (inactive).

As to `Cc1cc(C(C)(C)C)cc(S(=O)(=O)Nc2ccc(C(=O)O)cc2)c1C`, the inhibition was 2.7% (inactive). Turning to `CNc1ccc(NC(C)=O)cc1[N+](=O)[O-]`, the inhibition is -17.6% (inactive).

Take `Cc1cc(Oc2ccc(Cl)cc2)nc(SCC(=O)c2ccccc2)n1`: the inhibition was -11.5% (inactive).

Regarding `CCOC(=O)CSC1=C(C#N)C(c2sccc2C)CC(=O)N1` (stereo not given), the inhibition is 93.4% (active). With `O=c1c([N+](=O)[O-])cccn1Cc1ccc(F)cc1Cl` the figure was -2.2% (inactive); with `C/C=C/c1ccc(OCC(O)CN2CCCCCCC2)c(OC)c1` (stereo not given), -39% (inactive).

Take `Cc1nn(C)cc1/C=N/NC(=O)c1sc2ccccc2c1Cl`: the inhibition was 55.6% (active). For the compound `O=C(O)c1ccc(N/N=C/c2cn(-c3ccccc3)nc2-c2cccs2)cc1`, the inhibition was -140% (inactive). With `CC1(C)CC(=O)c2cnc3nc4ccccc4n3c2C1`, the inhibition is -8.9% (inactive). Regarding `CCCC(=O)Nc1nc2ccc(NC(=O)c3cccnc3)cc2s1`, the inhibition is 4.1% (inactive). With `O=C(Nc1cccc([N+](=O)[O-])c1)c1ccc2c(c1)OCO2` the figure was -43.1% (inactive). With `O=C(COC(=O)c1cnc(Cl)c(Cl)c1)NCc1ccco1` the figure was 6.8% (inactive); with `Cc1ccsc1C(=O)N/N=C/c1ccc([N+](=O)[O-])cc1`, -37.2% (inactive); with `COc1cc(OC)cc(C(=O)OCC(=O)Nc2sccc2C(N)=O)c1`, 11.2% (inactive).

Consider `O=C(Nc1ccccc1C(=O)O)c1cc(S(=O)(=O)N2CCCCC2)cs1`, for which the inhibition was -13.4% (inactive). With `Cc1cc(NC(=O)COC(=O)COc2ccc(Cl)cc2C)c([N+](=O)[O-])cc1C` the figure was 8.7% (inactive). For the compound `C=CCn1c(SCc2ccc(Cl)c(Cl)c2)nnc1C(CO)NC(=O)c1ccc(OC)cc1` (stereo not given), the inhibition is -13.3% (inactive). With `CSc1nc(C)cc(SC(C(C)=O)C(=O)Nc2ccccc2)n1` (stereo not given) the figure was -17.5% (inactive). Turning to `COc1cccc2c1OCC(CN1CCN(C3CCCCC3)C(CCO)C1)=C2` (stereo not given), the inhibition is 10.6% (inactive). With `Cc1[nH]c2ccccc2c1C(=O)COC(=O)C(C)C` the figure was -8.5% (inactive); with `O=S1(=O)CCC(NC(=S)SCc2ccccc2Br)C1` (stereo not given), 0.3% (inactive). With `Cc1cc(C(=O)N/N=C/c2cc([N+](=O)[O-])cc(C)c2O)n[nH]1` the figure was 87.3% (active); with `O=c1c2c(nc3cc(-c4cccc(Cl)c4)[nH]n13)CCCC2`, -158% (inactive). Consider `COc1ccc(OC(C)C(=O)NCCc2nc3ccccc3[nH]2)cc1` (stereo not given), for which the inhibition is -10.4% (inactive). With `Nc1nonc1-c1nc2ccccc2n1Cc1ccc(F)cc1` the figure was -0.7% (inactive). With `COc1cc(OC)cc(C(=O)N[C@H](C(=O)Nc2nc3ccccc3[nH]2)C(C)C)c1` the figure was 94.9% (active). With `Oc1c(CN2CCN(c3ccc(F)cc3)CC2)cc(Cl)c2cccnc12` the figure was 8.7% (inactive); with `CCN(C(=O)CN1CCN(Cc2ccccc2)CC1)c1c(N)n(Cc2ccccc2)c(=O)[nH]c1=O`, -17.3% (inactive); with `O=C(CCN1C(=O)c2ccccc2C1=O)NNC(=O)c1ccc(Cl)cc1Cl`, -9.9% (inactive). For the compound `CCOC(=O)CN/C=C(\C#N)c1ccc(F)cc1`, the inhibition is -29.3% (inactive). With `COc1cccc(/C=N\NC(=O)C2=NNC(=O)C2C)c1O` (stereo not given) the figure was -73.4% (inactive). With `Cc1ccc(CC2S/C(=C(/C#N)C(=O)N3CCOCC3)N(c3ccccc3)C2=O)cc1` (stereo not given) the figure was -2.7% (inactive); with `CCn1c(CNC(=O)c2ccco2)nnc1SCC(=O)Nc1cccc(F)c1`, -10% (inactive); with `CCCC1=Nc2cc(C(=O)NCc3ccco3)ccc2Sc2ccccc21`, 90.1% (active). On to `COc1ccc(NC(=O)COC(=O)CNC(=O)C2CCCCC2)cc1`, for which the inhibition was -10.5% (inactive). Take `COc1cccc(/C=N/Nc2ncc(C(F)(F)F)cc2Cl)c1O`: the inhibition is 80.5% (active). With `CCN(C(=O)CSc1nc2ccccc2n1CC)C1CCS(=O)(=O)C1` (stereo not given) the figure was -8% (inactive); with `CC(C)(C)c1ccc(Oc2ccc(N)cc2)cc1`, 84.4% (active); with `O=c1nc(N/N=C/c2ccco2)cn[nH]1`, 12.4% (inactive). Take `O=C(Nc1ccc(N2CCOCC2)cc1)c1ccc2c(c1)OCO2`: the inhibition was -48.7% (inactive). With `CN1CCC(OC(=O)COc2ccc(Cl)cc2Cl)CC1` the figure was -5.1% (inactive); with `CCN(CC)CCCSc1nc2ccccc2s1`, -15.1% (inactive); with `Cc1nc(-c2ccc(Cl)cc2)sc1C(=O)CBr`, 5.2% (inactive). With `CCOc1c(Cl)cc(/C=N/O)cc1OC` the figure was -23.6% (inactive); with `O=c1cc(-c2ccccc2)[nH]c2cc(F)ccc12`, 89.6% (active); with `Cc1ccc(CNC(=O)C2CC(=O)N(C3CCCCCCC3)C2)cc1` (stereo not given), -17.8% (inactive). With `CN(NC(=O)c1ccccc1)c1nc2ccccc2nc1C(F)(F)F` the figure was -3.6% (inactive). `CCCCn1nc(C(=O)Nc2ccc(S(=O)(=O)Nc3ncccn3)cc2)c2ccccc2c1=O`: the inhibition was -36.5% (inactive). With `COC(=O)CSc1nccc(-c2cccs2)n1` the figure was 8.1% (inactive); with `CC(C)CC(=O)NC(=S)Nc1ccc(F)cc1F`, -8.3% (inactive). With `Cc1cc(C2=NNC(=Nc3ccc(S(=O)(=O)N4CCOCC4)cc3)SC2)c(C)n1CC1CCCO1` (stereo not given) the figure was -30.6% (inactive); with `CCOc1cc(C(=O)N2CCc3cc(OC)c(OC)cc3C2)ccc1OC(F)F`, 94.6% (active). With `CC(Sc1nnnn1C)C(=O)NC(=O)NC1CCCCC1` (stereo not given) the figure was -31% (inactive); with `CCOc1ccc(-n2c(O)c(/C=N/Nc3nnc(C)c(=O)[nH]3)c3ccccc3c2=O)cc1`, -5.3% (inactive).

As for `C=CCn1c(C)cc(C2=NNC(=NCC)SC2)c1C`, the inhibition is 69.1% (active). With `CSCC[C@H](NC(=O)NC1CCCC1)C(=O)O`, the inhibition is 20.9% (inactive). With `CC(=O)Nc1ccc(NC(=O)COc2ncnc3ccccc23)cc1` the figure was 0.3% (inactive). With `Cc1cc(C)c(S(=O)(=O)N2CCOCC2)cc1C` the figure was 10.3% (inactive). With `N#C/C(C(=O)N1CCOCC1)=C1/SC(Cc2ccc(F)cc2)C(=O)N1c1ccccc1` (stereo not given) the figure was 56.6% (active); with `CCN(CC)C(=O)N(CC)Cc1ccccc1`, -8.7% (inactive).

For `CCn1c2ccccc2c2cc(CC(N)=O)ccc21`, the inhibition was 15% (inactive). With `CCCn1c(NC(=O)C23CC4CC(CC(O)(C4)C2)C3)nc2ccccc21`, the inhibition is 9% (inactive).

On to `CCOC(=O)c1c(C)[nH]c(=S)c(C#N)c1-c1ccccc1`, for which the inhibition is 17.1% (inactive). With `Cc1ccccc1OCCOc1ccc([N+](=O)[O-])cc1/C=N/n1cnnc1` the figure was 45.2% (active). With `Cc1c(/C=N/N2C(=O)C3C4C=CC(C4)C3C2=O)c2ccccc2n1C` (stereo not given) the figure was 13.8% (inactive); with `CCN(CC)S(=O)(=O)c1ccc(Cl)c(NC(=O)c2ccncc2)c1`, 17.9% (inactive); with `CCOc1ccccc1NC(=O)CCc1ccc(C)o1`, 9.7% (inactive). As for `Cc1ccc2c(c1)C(O)(CC(=O)c1cccc(-n3cccc3)c1)C(=O)N2` (stereo not given), the inhibition was -4.6% (inactive). On to `Cc1cc(C)n(CC(O)CN(c2ccccc2)S(=O)(=O)c2ccc3ccccc3c2)n1` (stereo not given), for which the inhibition was 1.9% (inactive). Take `CC(C)(C)NC(=O)C(=O)NCc1ccncc1`: the inhibition was -1.4% (inactive).

As to `CC(C)c1nc2ccc(C(=O)O)cc2[nH]1`, the inhibition is -1.3% (inactive). With `Cn1nnc(NC(=O)CSc2ncn[nH]2)n1` the figure was 53.1% (active).

In the case of `CCCOC(=O)c1[nH]c2c(c1C)C(=O)CC(c1cccs1)C2` (stereo not given), the inhibition is 92% (active). As to `COC(=O)C1=C(C)NC(=O)CC1c1ccccc1OC` (stereo not given), the inhibition is -15.8% (inactive). With `Cc1cc(C)c2c3c(sc2n1)C(c1ccccc1)C(C#N)=C(N)O3` (stereo not given) the figure was 7.5% (inactive); with `CC(=O)c1ccc(Oc2cc(C)nc(-n3nc(C)cc3C)n2)cc1`, 93.7% (active); with `Cn1c(CCC(=O)Nc2ccccc2F)nnc1SCC(=O)Nc1ccccc1Cl`, -2.1% (inactive). With `Cc1cc(N/N=C/c2ccccc2F)c2ccccc2n1` the figure was -7.2% (inactive); with `Cc1[nH]c2ccccc2c1-c1ccc(Cl)nn1`, 5.5% (inactive). With `OCCC1CN(Cc2cccc(O)c2)CCN1CCc1ccccc1` (stereo not given) the figure was 1% (inactive); with `O=C(NNc1ccccn1)c1ccc(Cl)nc1`, 9.8% (inactive); with `CCOc1cc(CNn2c(C)nnc2SCC(=O)NC(C)(C)C)ccc1OCC(=O)NC(C)(C)C`, 21.4% (inactive).

Turning to `Oc1ccc(/C=N/N(Cc2ccccc2)c2ccccc2)cc1`, the inhibition is -13.4% (inactive). With `C=CCn1c(SCC(=O)Nc2nc3ccccc3s2)nnc1-c1ccccc1O` the figure was 0.7% (inactive); with `CC(=O)Nc1ccc(Nc2c3ccccc3nc3ccccc23)cc1`, 92.3% (active); with `COc1ccc(Cl)cc1NC(=O)NC(C)C(C)(C)C` (stereo not given), -0.1% (inactive).

Source of the values: PubChem BioAssay AID1285 (Columbia University Molecular Screening Center, 2008).
